Screening data from PubChem BioAssay.
A selection: hits, their analogues and other compounds. The true share with any hit is near 3.5%.
MITF primary – human MITF inhibition, primary screen. O75030. AlphaScreen MITF homodimerization, bead proximity signal. inhibition, % at 2.6 µM. 0.91% of 650,000 active. AID 1259374; in the data active means inhibition above about 50%
TEAD-YAP inh – TEAD-YAP interaction inhibition. HEK-TIYL cells, TEAD-Gal4/YAP UAS-luciferase luminescence. inhibition, % at 9.12 µM. 1.4% of 640,000 active; in the data active means inhibition above about 32%
FBW7 activator – human FBW7 E3 ligase activation, primary screen; Q969H0; AlphaScreen FBW7–phospho-cyclin E peptide binding, activator screen; normalized activity (activation), % at 26.1 µM; 0.13% of 650,000 active; in the data active means normalized activity above about 1.9%;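 further: purified mutant Fbw7 with reduced substrate affinity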
Target sequence (Q969H0 whole entry, looked up): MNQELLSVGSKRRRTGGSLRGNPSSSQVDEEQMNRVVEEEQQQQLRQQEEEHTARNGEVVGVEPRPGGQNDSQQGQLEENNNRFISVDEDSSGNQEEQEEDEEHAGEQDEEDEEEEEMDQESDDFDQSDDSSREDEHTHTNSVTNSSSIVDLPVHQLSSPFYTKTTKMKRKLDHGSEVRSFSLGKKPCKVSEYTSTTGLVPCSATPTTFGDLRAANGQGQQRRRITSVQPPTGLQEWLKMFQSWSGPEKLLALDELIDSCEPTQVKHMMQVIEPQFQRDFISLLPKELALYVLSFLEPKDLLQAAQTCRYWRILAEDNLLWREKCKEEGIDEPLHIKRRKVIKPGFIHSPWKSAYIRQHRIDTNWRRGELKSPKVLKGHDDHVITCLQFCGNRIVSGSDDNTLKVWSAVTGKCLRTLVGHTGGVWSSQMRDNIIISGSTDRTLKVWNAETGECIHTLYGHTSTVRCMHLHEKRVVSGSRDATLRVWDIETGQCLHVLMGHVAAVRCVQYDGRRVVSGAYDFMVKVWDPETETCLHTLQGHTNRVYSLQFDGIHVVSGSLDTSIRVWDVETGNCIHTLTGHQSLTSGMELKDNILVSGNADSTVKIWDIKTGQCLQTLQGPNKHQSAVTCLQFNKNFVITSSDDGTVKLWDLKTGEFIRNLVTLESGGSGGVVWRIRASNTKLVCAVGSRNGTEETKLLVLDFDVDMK
GPR151 activ – activators of human GPR151 | Q8TDV0 | PathHunter beta-arrestin GPR151 cells, luminescence | activation, % at 11.2 µM | 1% of 650,000 active; in the data active means activation above about 4.9%
Of the large screens only hits and unclear results are named; the others gave an inactive call; ! = repeats disagree.

COc1ccc(NC(=O)/C(C#N)=C/c2ccc(-c3ccccc3C(=O)O)o2)cc1	none
Cc1csnc1NC(=O)c1c(N)nc2c(c1C(F)(F)F)OC1=C(CCCC1)O2	TEAD-YAP inh 79.2
N#CC1=C(SCC(=O)Nc2ccccc2[N+](=O)[O-])NC(=O)CC1c1ccccc1F (centres undefined)	TEAD-YAP inh 34
O=C(Cc1ccc(Cl)cc1)Nc1ccc(CN2CCOCC2)cc1	none
CN(C)N1C(N)=C(C#N)C(c2ccc(C(F)(F)F)cc2)C2=C1CCCC2=O (centres undefined)	FBW7 activator 2.1
CC(C(=O)NCc1ccccn1)n1c2ccccc2c2cn[nH]c(=O)c21 (centres undefined)	none
O=C(Oc1ccc(-c2ccccc2)cc1)c1cccc2c1NC(C(=O)O)C1CC=CC21 (centres undefined)	MITF primary 50.9
CN1C(=O)N(C)C(NNC(N)=S)C1NNC(N)=S (centres undefined)	TEAD-YAP inh 88
CC(NC(=O)C1CCC1)c1ccc(I)cc1 (centres undefined)	none
Fc1cc(-c2nc(Nc3ccc(-n4cnc(-c5ccccn5)n4)cc3)ncc2F)cc(N2CCOCC2)c1	TEAD-YAP inh 58.4
Cc1ccc(C2=Nn3c(C)nnc3SC2)cc1	none
O=C(O)/C=C/c1cccc(-c2cnn3c(N4CCC[C@H]4CO)ccnc23)c1	TEAD-YAP inh 50
CCN1C(=O)CC(Sc2ccccc2N)C1=O (centres undefined)	none
COC1=C[C@@H](C)[C@@H]2C[C@H]3OC(=O)C[C@H]4C(C)=C(OC)C(=O)[C@H]([C@@]2(C)C1=O)[C@@]34C	none
COc1cccc(C2C=C(c3cccnc3)Nc3ncnn32)c1OC (centres undefined)	none
Cc1cnc(Nc2ccccn2)nc1NCc1cccc(C(F)(F)F)c1	TEAD-YAP inh 47
COc1ccc(C(=O)[C@@H]2[C@@H](c3ccc(OC)cc3)C(C#N)(C#N)[C@H]3C=Cc4ccccc4N23)cc1	TEAD-YAP inh 62.6
COc1ccc(CNc2ccc(C(=O)Nc3cccc(OC)c3)cc2[N+](=O)[O-])cc1	TEAD-YAP inh 52
CN(C)c1nc2nonc2nc1Nc1cccc(Cl)c1	TEAD-YAP inh 75
O=C(C1CC1)N1CCC(O)(c2ccccn2)CC1	none
CC1=CC2=NC(=O)/C(=C\c3ccc(OCCOc4cccc(C)c4)cc3)C(=N)N2O1	FBW7 activator 2.2
O=C(O)CCC(=O)n1c(/C=C/c2ccccc2)nc2ccccc21	TEAD-YAP inh 82.8
CCCOC(=O)CSC1=C(C#N)C(c2ccccc2)CC(=O)N1 (centres undefined)	TEAD-YAP inh 57.1
c1cc(-c2ccnc(Nc3ccc(-n4cnc(N5CCOCC5)n4)cc3)n2)cc(N2CCOCC2)c1	TEAD-YAP inh 43.0
COc1ccccc1NC(=O)Cn1cnc2sc(C(=O)Nc3cc(F)ccc3C)c(C)c2c1=O	none
COc1ccccc1-n1c(CNC(=O)c2cccs2)nnc1SCC(=O)Nc1cccc(C)c1	none
c1ccc(-n2cnc3c(NCc4nc5ccccc5[nH]4)nc(Nc4ccncc4)nc32)cc1	TEAD-YAP inh 73
COc1ccc(NC(=O)NC2(C(=O)NCC3CCCO3)CCCCC2)cc1 (centres undefined)	none
CN(C)c1cccc(Nc2ncc(C(=O)NCCc3ccc(O)cc3)s2)c1	none
CCOC(=O)c1cc2cccc(NS(=O)(=O)c3cccs3)c2[nH]1	none
O=C(NC1CCCC1)c1cc(-c2cccc(O)c2)on1	TEAD-YAP inh 70
CN(CCC(=O)N1CCc2nnc(Cc3ccccc3)n2CC1)C1CCS(=O)(=O)C1 (centres undefined)	none
Cc1cnc(Nc2ccc(-n3ccnc3)cc2)nc1Nc1ccc2c(c1)OCO2	TEAD-YAP inh 60
COC(=O)C1=C(O)/C(=C\c2cc(C)n(-c3cc(Cl)ccc3C)c2C)N=C1C	none
N#CC1=C(N)OC2=C(C(=O)CCC2)C1c1cn[nH]c1-c1ccc(F)cc1 (centres undefined)	none
CCOC(=O)c1c(C)[nH]c(C(=O)N/N=C\c2ccc([N+](=O)[O-])cc2)c1C	TEAD-YAP inh 41.4
CC1CCCCN1CCCNc1nc2ccccc2c2nc(-c3ccncc3)nn12 (centres undefined)	TEAD-YAP inh 80
COc1ccc(OCC(O)Cn2c3ccccc3c3ccccc32)cc1 (centres undefined)	TEAD-YAP inh 45.2
CC(C)(C)c1ccc(C(=O)NCCc2ccc(S(N)(=O)=O)cc2)cc1	none
CCOc1cc(/C=N/NC(=O)Cn2c3ccccc3c(=O)c3ccccc32)ccc1O	TEAD-YAP inh 59
COc1ccccc1-c1csc(NC(=O)c2cc(OC)c(OC)c(OC)c2)n1	none
CCOC(=O)c1sc(N)c(C(=O)Nc2ccccc2OC)c1C	TEAD-YAP inh 54
CCOc1ccc(C2C(C(=O)OC)=CN(Cc3ccc(F)cc3)C=C2C(=O)OC)cc1OC	none
COc1ccc(C(C)(C)C)cc1NC(=O)COC(=O)c1ccc([N+](=O)[O-])s1	none
O=C(Nc1cccc(Cl)c1)c1ccc2c(=O)n(Cc3cccc(Br)c3)c(=S)[nH]c2c1	none
CCN(CC)S(=O)(=O)c1cccc(-c2cn3cccnc3n2)c1	none
COc1cccc(Oc2c(C)oc3cc(OS(C)(=O)=O)ccc3c2=O)c1	TEAD-YAP inh 44
Cc1ccc(C(=O)N2CCN(c3nc(-c4ccccc4)c4cc(Br)ccc4n3)CC2)cc1	none
OCc1ccccc1-c1cnn2c(N3CCC[C@H]3CO)ccnc12	none
CCCN1C(=O)C(O)(CC(=O)c2ccc([N+](=O)[O-])cc2)c2cc(Br)ccc21 (centres undefined)	TEAD-YAP inh 50
CC(=O)N(C1=C(N2CCCCC2)C(=O)c2ccccc2C1=O)c1ccccc1C	TEAD-YAP inh 36
O=C(NCc1cccnc1)c1ccnc(N2CCN(Cc3ccc4c(c3)OCO4)CC2)c1	none
COc1cc(C2NC(=O)NC(C)=C2C(=O)OCC(F)(F)F)cc(Br)c1O (centres undefined)	none
Nc1c(C(=O)Nc2cccc(C(=O)O)c2)sc2nc3c(cc12)CCC3	TEAD-YAP inh 57.5
Cc1c(C(=O)O)sc2ncn(CC(=O)N3CCOCC3)c(=O)c12	none
O=C1COc2cc(S(=O)(=O)CCC(=O)NC3CCCc4ccccc43)c(Cl)cc2N1 (centres undefined)	none
CC1=NN(c2cccc(C(=O)O)c2)C(=O)/C1=C\c1ccc(-c2cccc(C(=O)O)c2)o1	MITF primary 62
CCN(Cc1ccccc1)Cn1ncn(C)c1=S	none
Cc1ccc(OCC(=O)Nc2ccc3c(c2)CCCN3S(=O)(=O)c2ccccc2)cc1	none
COc1ccccc1C(=O)NC(=S)Nc1ccccc1[N+](=O)[O-]	TEAD-YAP inh 45
CCOc1ccc(NC(=O)/C(=C2\Nc3ccc([N+](=O)[O-])cc3N2)[N+](=O)[O-])cc1	none
N#CC1=C(N)Oc2cc3c(cc2C1c1cccc(Br)c1)OCO3 (centres undefined)	TEAD-YAP inh 60.5
O=C(Nc1nc(-c2ccccn2)cs1)c1cccc(Oc2ccccc2)c1	TEAD-YAP inh 37.1
CCOc1ccc(S(=O)(=O)Nc2cc(C)ccc2OC)cc1	TEAD-YAP inh 53.0
c1ccc2c(c1)nnn1c3ccccc3nc21	TEAD-YAP inh 35
COCCCNC(=O)c1ccc(I)cc1	none
OC1CCN(c2ccnc3c(-c4ccc(F)c(Cl)c4)cnn23)CC1	none
CCOc1ccc(/C=N\NC(=O)c2ccccn2)cc1	TEAD-YAP inh 36.4
CNc1nc(Nc2ccc(OC)cc2)c2nccnc2n1	FBW7 activator 2.9
O=C(CC1(O)C(=O)Nc2ccccc21)c1ccc([N+](=O)[O-])cc1 (centres undefined)	none
O=S(=O)(NCc1cccnc1)c1ccc(Cc2ccc(S(=O)(=O)NCc3cccnc3)cc2)cc1	TEAD-YAP inh 51.5
O=C(/C=C/c1ccco1)NC(=S)Nc1ccc(NC(=O)c2ccco2)cc1	TEAD-YAP inh 69
Cc1ccc(-c2cnc3ccccc3n2)cc1NC(=O)CNC(=O)Cc1ccccc1	none
COc1ccc(OCC(=O)N2c3ccccc3Sc3ccc(Cl)cc32)cc1	none
Cc1ccc2nc(NC(=O)CSCC(=O)O)sc2c1	TEAD-YAP inh 60
